# Source: PubChem (Broad Institute)
# HIV Env fusion = inhibitors of HIV Env-mediated cell fusion | AID 651610 | 360,000 tested, 1.1% active | inhibition, % at 12.3 µM | HeLa-JRFL Env/CEM21 cell fusion, luciferase;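 active means mean replicate inhibition score of at least 50 and every replicate individually at or above 50; inconclusive means only one of the two criteria met; inactive means mean below 50 and not all replicates reaching 50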;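 further: 0% = plate neutral controls and 100% = maraviroc near 300 nM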
# PGC1a acetyl inh = lowers PGC1a acetylation signal in U2OS cells; inhibition, % at 15.6 µM; AID 651687; AlphaScreen anti-acetyl-lysine; with virally co-expressed GCN5 acetyltransferase; 350,000 tested, 0.17% active;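 active means every replicate shows inhibition of at least 40%; inconclusive means mean inhibition at least 40% but some replicate below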;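 further: 0% = neutral control wells and 100% = positive control wells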
# PAX8 reporter = lowers PAX8-driven luciferase in RMG-I cells; RMG-I TPO-luciferase reporter, SteadyGlo, 24 h; inhibition, % at 12.6 µM; 360,000 tested, 1.2% active; AID 652154;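 active means mean replicate inhibition at least 60% with every replicate also reaching 60%; inconclusive means only one of the two criteria is met; inactive means mean below 60% and not all replicates reaching 60%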;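 further: luciferase light reporting Pax8 driven TPO promoter activity; plate controls were median of neutral control wells for no effect and mitoxantrone controls for full effect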
# EWS-Fli inh = blocks EWS/Fli oncoprotein-driven transcription. 350,000 tested, 0.67% active. A673 NR0B1-luciferase reporter, viability-normalised. inhibition, % at 12.6 µM;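 active means mean inhibition of at least 50% after viability correction, with every replicate also passing that limit; inconclusive means mean reaches 50% but only one of two replicates passes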;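 further: firefly luciferase signal divided by Alamar Blue viability fluorescence both relative to DMSO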
# F508del corr = correctors of CFTR F508del function in bronchial epithelial cells | AID 720511 | 350,000 tested, 0.36% active | CFBE cells, YFP halide quenching; stimulated with forskolin plus potentiator P3; % fluorescence drop versus neutral controls | activity (quench increase), % at 7.58 µM;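 active means mean added fluorescence quench of at least 8% versus neutral control, with both replicates also reaching 8%; inconclusive means only one of the mean or replicate conditions met; inactive means mean below 8% and not both replicates reaching 8%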;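 further: cells transiently co-express mutant CFTR-F508del with the halide-sensitive YFP; corrector assay measuring rescue of mutant channel to the surface after 24 h compound exposure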
# INS-1E GSIS act = primary screen for activators of insulin secretion dependent on glucose, INS-1E cells, GLuc reporter luminescence; INS-1E GLuc reporter insulin secretion, 2-3 h; activation, % at 16.6 µM; 370,000 tested, 0.61% active; AID 743287;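 active means lowest replicate activation of at least 40%, so every replicate reaches that level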;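 further: 0% = median of neutral control wells and 100% = median of IBMX positive control wells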
# * = called active by the depositor; ? = inconclusive; . = not tested or not shown; [ ] = another dose, or the depositor's remark. Compounds with a hit are over-represented: about 2.7% of the library has one in this group of screens.
SMILES,HIV Env fusion,PGC1a acetyl inh,PAX8 reporter,EWS-Fli inh,F508del corr,INS-1E GSIS act
C[C@H]1CN(C)C(=O)c2cc(N(C)C)ccc2O[C@H]1CN(C)S(C)(=O)=O,.,.,.,.,.,-1.8
O=C(C[C@@H]1C[C@@H]2c3cc(NC(=O)c4ccc5c(c4)OCO5)ccc3O[C@@H]2[C@@H](CO)O1)NCCc1ccccc1,-0.5[16.7 µM],-9.5,-19.6,-6.8,-3.1,-2.9
Cc1ccc(S(=O)(=O)N(C)C[C@@H]2Oc3cc(C#Cc4ccncc4)ccc3S(=O)(=O)N([C@H](C)CO)C[C@@H]2C)cc1,.,9.5,77.9*,27.7,1.4,6.3
CCCCNc1nc(N)ncc1[N+](=O)[O-],-9.0,.,5.3,3.7,4.2,55.2*
NC(=O)c1cccc(-c2ccnc3c2CC(C(=O)NCc2cccc(Cl)c2)O3)c1 (stereo not given),-50.3,0.5,30.9,6.4,2.2,-4.4
Cc1nnc(N2C(=O)C(=O)/C(=C(/O)c3ccc4c(c3)OCCO4)C2c2ccc(F)cc2)s1 (stereo not given),3.6,-0.1,-26.1,-7.2,-0.5,6.9
CO[C@@H]1CN(C)C(=O)c2ccc(NC(=O)C3CCCC3)cc2OC[C@H](C)N(CCC(F)(F)F)C[C@H]1C,9.4[16.7 µM],2.0,.,8.8,1.1,-32.5
COc1ccc(C2CNC(=O)C2)cc1OC1CCCC1 (stereo not given),6.5,1.5,-30.4,0.5,4.1,45.4*
CCOc1ccc(NC(=O)NCc2ccccn2)cc1,57.5*,.,-13.3,-10.5,1.4,19.3
Cc1ccc(S(=O)(=O)N2C[C@H]3[C@H]4C(=O)N(C)C(=O)[C@H]4CC(=O)[C@H]3[C@@H]2c2ccccc2F)cc1,.,9.7,-12.1,-5.2,8.4*,.
CCCNC(=O)N1C[C@@H](C)[C@@H](OC)CN(C)C(=O)c2ccc(NC(=O)CCC)cc2OC[C@@H]1C,.,-7.9,-8.0,-7.5,-0.4,15.8
COc1ccc(CNC(=O)CCn2c(=O)oc3ccccc32)c(OC)c1,-4.8,-1.2,0.8,-12.4,1.3,58.3*
C[C@@H]1CN([C@H](C)CO)C(=O)c2cc(NS(=O)(=O)c3ccc(Cl)cc3)ccc2O[C@@H](C)CCCCO[C@H]1CN(C)S(=O)(=O)c1ccc(F)cc1,-14.7[16.7 µM],-10.6,87.2*,5.2,0.9,-11.8
CC(C)NC(=O)N(C)C[C@H]1Oc2ncc(-c3ccc(C(=O)N(C)C)cc3)cc2C(=O)N([C@@H](C)CO)C[C@H]1C,-44.3[16.7 µM],-21.1,.,-6.4,0.9,11.5
COc1ccc(CCNC(=O)c2ccc3c(c2)OCCO3)cc1,-23.4,3.6,-135.2,-31.4,-1.3,.
O=C(c1cccc(S(=O)(=O)N2CCN(c3ccccc3)CC2)c1)N1CCCC(C(F)(F)F)C1 (stereo not given),71.0*,0.3,8.0,1.3,-1.5,6.4
FC(F)(F)c1nnc2c(Sc3ccccc3)nc3ccc(Cl)cc3n12,?,15.2,113.0*,.,.,.
CC/C(O)=C1\C(=O)CC(c2ccccc2)CC1=NCCC(=O)O (stereo not given),-4.4,.,-0.3,11.1,.,12.0
COc1ccc2c3c(n(C)c2c1)[C@H](CO)N(Cc1ccncc1)CC31CN(C(=O)C2CCC2)C1,.,.,-12.4,-5.4,-0.2,19.0
COc1ccc(NS(=O)(=O)c2ccc(N3CCCC3)c(NC(=S)Nc3ccc(SC(F)F)cc3)c2)cc1,.,-11.9,101.4*,3.1,-4.2,1.0
O=C(CN1CCN(S(=O)(=O)c2ccccc2)CC1)Nc1ccccc1Cl,4.8,2.5,.,.,8.5*,10.6
Cc1noc(C)c1S(=O)(=O)Nc1cccc2c1O[C@H](CN(C)C(=O)Nc1cccc3ccccc13)[C@H](C)CN([C@@H](C)CO)C2=O,.,1.3,.,4.1,-0.5,-9.4
CCOc1cc(/C=N/NC(=O)CCn2nc(C)cc2C)ccc1O,-1.5,8.9,-3.6,-8.1,0.9,53.0*
C[C@@H]1CN([C@H](C)CO)C(=O)c2cc(NC(=O)C3CC3)ccc2O[C@@H]1CN(C)S(=O)(=O)c1cn(C)cn1,.,7.2,.,-5.7,-1.6,8.3
O=C1c2ccccc2C(=O)c2c(NCc3cccnc3)cccc21,-43.8,5.6,-38.5,.,.,.
CC1=CN2C(=N)/C(=C/c3ccc([N+](=O)[O-])o3)C(=O)N=C2S1,-34.6,.,14.3,55.6*,.,-40.0
